Shown are actives, neighbours in structure and some others; about 2.3% of the full set was active somewhere.
aSyn rescue: inhibitors of alpha-synuclein toxicity in yeast. Yeast expressing alpha-synuclein, growth rescue, BacTiter-Glo, 24 h. Potency, µM (titrated, usually from 46.1 µM), without a hit: at the top dose growth rescue (activation), usual class: activators. 0.14% of 370,000 active. AID 652106; further: % of control where 0% means no effect; nearly all actives have a fitted effect of over 65% in size
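Rescue of yeast growth: cells expressing toxic alpha-synuclein, induced in galactose at OD600 0.02, incubated with compound 24 h at 30 C. ATP luminescence quantified growth; inhibitors of toxicity appear as activators.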
TDP-43 yeast inh: inhibitors of TDP-43 toxicity in yeast; TDP-43 expressing yeast growth rescue, BacTiter-Glo, 24 h; Potency, µM (titrated, usually from 46.1 µM), for the others: at the highest dose growth rescue (activation), actives largely listed as activators; 1.8% of 410,000 active; further: % of control where 0% means no effect; nearly all actives have a fitted effect of over 50% in size
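Readout is BacTiter-Glo luminescence of cell growth, so inhibitors register as activators. TDP-43-expressing yeast at OD600=0.02 in galactose medium, after raffinose pregrowth to mid-log, were incubated with compound for 24 hr at 30 deg C.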
Chronic BCR inh: blocks chronic active B-cell receptor signaling. Potency, µM (top dose mostly 46.1 µM), for inactives: at the top dose activity change, negative = inhibition, most hits filed as inhibitors. 0.05% of 340,000 active. ABC-DLBCL IkBa-CBG/CBR reporter, luminescence ratio, 4 h. AID 493014; active means well fitted inhibition curve with a large enough effect in the signal ratio, with a control signal flat, not every such curve was filed as active; inconclusive means small, poorly fitted or top-dose-only effect, or effect the other way, or a change in a side signal; the % refers to the signal ratio;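 further: plate controls were basal doxycycline-induced cells for no effect and cells given 10 µM MG132 for full effect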
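Concentration-response series (up to 46 uM) were applied to TMD8 dual-reporter cells for 4 h at 37C with doxycycline. Green/red ratio, after filter-overlap correction, defined %Activity; red signal alone was normalised to basal cells and zero luminescence.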
uPA surface inh: cell surface uPA generation inhibition. cell surface uPA generation assay, qHTS. Potency, µM (titrated, usually from 38.3 µM), for inactives: at the highest dose activity change, negative = inhibition, actives largely listed as inhibitors. 0.31% of 330,000 active. AID 540303; active means well fitted inhibition curve with a large enough effect; inconclusive means small, poorly fitted or top-dose-only effect; inactive means no such curve, though single readings can be large or run the other way; tested in mouse RAW 264.7 cells; further: on the % scale 0 is the no-effect control and ±100 the full control effect; nearly all actives have a fitted effect of over 55% in size
Abeta rescue: compounds reversing amyloid beta toxicity in yeast. yeast expressing A-beta42, growth rescue, OD600, 48 h; response scale: 0% DMSO, 100% iron-clioquinol control. Potency, µM (titrated, usually from 46.1 µM), usual class: activators. 0.063% of 410,000 active; further: nearly all actives have a fitted effect of over 55% in size
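Growth rescue measured by 600 nm absorbance after 48 h yeast culture at 30 C with compound. Values normalized between DMSO and an equimolar ferric chloride plus clioquinol control.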
FUS yeast rescue: suppressors of FUS proteinopathy in yeast; S. cerevisiae FUS-expressing, growth rescue, OD600, 24 h; Potency, µM (top dose mostly 76.6 µM), usual class: activators; 0.24% of 390,000 active; AID 1347120;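 further: plate controls were DMSO vehicle for no effect and reference control for full effect; nearly all actives have a fitted effect of over 55% in size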
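Yeast expressing FUS under galactose induction, OD 0.005 in 2% galactose medium; compounds in a dilution series, 24 h at 30C. Growth rescue by absorbance at 600 nm; CP55940 positive control, DMSO negative.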
Numbers without * were called inactive; i = inactive; ? = inconclusive; . = no result given; [ ] = remark or other dose. Unless noted, the call rests on the fitted dose curve; in most records, active means well fitted curve in the direction sought with a large enough effect; inconclusive means small, poorly fitted or top-dose-only effect, or another doubt; inactive means no such curve, though single readings can be large; an effect the other way counts as inactive or inconclusive. Potency means the concentration at half of the fitted maximal effect.

SMILES	aSyn rescue	TDP-43 yeast inh	Chronic BCR inh	uPA surface inh	Abeta rescue	FUS yeast rescue
COc1ccc(Cl)cc1NC(=S)N(CCCN1CCOCC1)Cc1cn(C)c2ccccc12	-2%	-15%	?	-5%	i	i
COC(=O)Cn1c(=NC(=O)C(C)(C)C)sc2c(C)cc(C)cc21	2%	15%	-4%	-10%	i	i
CCOC(=O)C(C(=O)OCC)C(c1ccccc1)N1CCN(c2ccccc2)CC1 (stereo unspecified)	11%	13µM*	.	-6%	i	i
O=Cc1cccc(OCc2cccc3ccccc23)c1	-1%	14µM*	?	-2%	i	i
COC(=O)c1ccc(CSc2nc3ccccc3c(=O)n2CC(C)C)o1	-1%	-1%	?	6%	i	i
Cc1cc(C)c2c(n1)SCC(=O)N2CC(=O)Nc1ccccc1C	.	20%	.	.	i	i
Cc1ccc(-c2csc3ncnc(N4CCN(C(=O)c5ccco5)CC4)c23)cc1	3%	?	1%	2%	i	.
O=C(Cn1cnc2ccccc2c1=O)c1c[nH]c2ccccc12	-5%	-14%	3%	-2%	?	i
COc1ccc(CCNS(=O)(=O)c2cc(-c3cc(C)no3)ccc2OC)cc1OC	.	3%	.	.	i	i
Cc1ccc(Cl)cc1N1CCN(C(=O)c2cnn(C)c2C2CCN(C(=O)OC(C)(C)C)CC2)CC1	.	22µM*	.	.	i	?
O=C(CSc1ccc2c(c1)OCCO2)NCCN1C(=O)CSC1=O	2%	11%	0%	-5%	i	i
CCC(NC(=S)NCc1ccc(F)cc1)c1ccccc1 (stereo unspecified)	-2%	16%	0%	49%	11µM*	i
COc1cccc(-n2cc(-c3ccc(F)cc3)[nH]c2=S)c1	1%	11µM*	7%	-9%	?	i
CCOc1ccc(S(=O)(=O)NCCc2csc(-c3ccc(Cl)cc3)n2)cc1	.	22µM*	.	.	i	?
Clc1ccc(C2=NNC(=NCc3ccccc3)SC2)cc1	4%	21%	?	0%	i	i
Cc1cc(N2CCCCC2)nc2ccc(NC(=O)CCC(=O)NCCC(C)C)cc12	4%	11%	5%	0%	i	i
O=C(NCC(c1ccco1)S(=O)(=O)c1ccc(Cl)cc1)c1ccc(C(F)(F)F)cc1 (stereo unspecified)	.	16µM*	3%	.	i	i
COc1ccc(-c2n[nH]c(C)c2-c2cnn(-c3ccccc3)c2)c(O)c1C	-1%	0%	0%	1%	i	i
Cc1ccccc1NC(=S)NCCSc1ccc(Cl)cc1	1%	18µM*	?	1%	i	i
Oc1cccc2c(NC(=S)Nc3ccc(SC(F)F)cc3)cccc12	-21%	11µM*	?	-27%	i	i
CN(CC(=O)Nc1cccc(F)c1)C(=O)c1sccc1-c1ccccc1	0%	14%	1%	-2%	i	i
CCC(=O)Oc1ccc(-c2nc3ccccc3c(=O)o2)cc1	.	4µM*	.	.	i	i
CC1(C)N=c2ccc([N+](=O)[O-])c(N)c2=[N+]1[O-]	-5%	0%	?	10µM*	i	i
COc1ccc(-c2nc(Cn3c(SCc4ccccc4F)nc4cccnc43)c(C)o2)cc1	.	32µM*	.	.	i	i
CCn1cc(C(=O)OCC(=O)Nc2ccccc2OC(F)F)c(=O)c2ccc(C)nc21	1%	8%	3%	4%	i	i
SMILES	aSyn rescue	TDP-43 yeast inh	Chronic BCR inh	uPA surface inh	Abeta rescue	FUS yeast rescue
C=CCn1c(C)cc(C(=O)CSc2nnc(NCc3ccccc3)s2)c1C	2%	11µM*	?	-13%	?	i
CCOC(=O)c1c(C)nc(C(Cl)(Cl)Cl)nc1N	0%	11µM*	-3%	-3%	i	i
C=CCn1c(-c2ccc(OC)cc2)csc1=Nc1c(C)n(C)n(-c2ccccc2)c1=O	-6%	2%	?	1%	i	i
C/C(=N\NC(=O)c1ccc(O)cc1)c1cccc(NC(=O)c2ccccc2C)c1	2%	-5%	?	10µM*	i	.
CCc1cccc(C)c1NC(=O)CN1C(=O)NC(C)(CCC(C)C)C1=O (stereo unspecified)	-2%	-12%	0%	7%	i	i
CCOc1cc(/C=N/NC(=O)c2ccccc2OCc2ccc(F)cc2)ccc1O	-7%	11%	?	-16%	i	i
Clc1cccc(N2CCN(c3ncnc4c3nc3n4CCCC3)CC2)c1	.	16µM*	.	.	i	i
CCCCCC/C=N/Nc1nnc(Cc2ccccc2)c(=O)[nH]1	-4%	20µM*	-1%	-1%	i	i
Cc1nn(-c2ccccc2)c(OC(=O)c2cccs2)c1S(=O)(=O)c1ccc([N+](=O)[O-])cc1	-2%	-31%	?	.	i	40µM*
CN(C)S(=O)(=O)c1ccc(C(=O)Nc2ccc(Cl)cc2)cc1	-7%	7%	8%	-9%	i	i
O=C(CSc1ccc2c(c1)OCCO2)N1CCN(c2ccccc2O)CC1	-18%	9%	8%	0%	i	i
COc1ccc(-c2cc(C(=O)N/N=C(\C)c3cccnc3)c3ccccc3n2)cc1	-3%	-24%	?	8.9µM*	i	.
COc1ccccc1N(C)S(=O)(=O)c1ccc(Cl)c(C(=O)NCC2(N(C)C)CCCCC2)c1	-3%	0%	13%	1%	i	i
COc1ccc2c(c1)-c1nc(NC(=O)c3ccco3)sc1CC2	-15%	?	?	-7%	i	.
COc1cccc(CNC(=O)COC(=O)C2CCN(c3ccc(C(F)(F)F)cn3)CC2)c1	2%	13µM*	0%	4%	i	.
COC(=O)C1=C(C)N(c2cc(Cl)cc(Cl)c2)C(=O)C1	-1%	18µM*	?	-10%	i	i
CCN(C(=O)CN1CCCCC1)C1(C)C(=O)c2ccccc2C1=O	3%	-6%	4%	0%	i	i
CN(C)c1ccc(NC(=S)NCC2CCCO2)cc1 (stereo unspecified)	0%	8%	-7%	-2%	i	i
CCCC(=O)N/C(N)=N/c1nc2ccccc2o1	-18%	13µM*	?	-3%	i	i
Cc1ccc(-n2nnc(-c3nccs3)n2)cc1	-16%	21%	?	2.2µM*	i	i
COc1cc(Nc2c3c(nc4ccccc24)CCC3)cc(OC)c1OC	0%	8%	20µM*	2%	i	i

Screening data from PubChem BioAssay.
